The results in this text go back to PubChem BioAssay (NCI).

Some test systems named below: SK-MEL-2 melanoma; EKVX NSCLC; SN12C renal; UO-31 renal; TK-10 renal; ACHN renal; CAKI-1 renal; CCRF-CEM leukemia; MOLT-4 leukemia; SR leukemia; RPMI-8226 leukemia; OVCAR-8 ovarian; OVCAR-5 ovarian; OVCAR-4 ovarian; IGROV1 ovarian; OVCAR-3 ovarian; HS 578T breast; NCI/ADR-RES ovarian; A498 renal; SK-OV-3 ovarian.
Common to all, as to test: NCI-60 one-dose screen, 48 h (100 = growth as untreated, 0 = no growth, -100 = all killed)
Common to all, as to settings: 10 µM unless noted

SMILES strings stand for the structures. The panel holds about 83,000 compounds, 20% with a hit somewhere; the sample as a whole holds those more often.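 For each line, cells grew in 96-well plates with the test compound present at a single concentration for 48 hours.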 Unmarked numbers belong to inactive results. Active and inactive are the calls of the source. Rule for the calls: active = growth percent below 10; inactive = the rest.

In the case of `C=CCOc1cccc(/C=C2\SC(=Nc3ccc(O)cc3)NC2=O)c1`, the growth is 40.6% with SK-MEL-2 melanoma; 28.8% in the experiment with EKVX NSCLC; 14.9% in the experiment with SN12C renal; 20.7% in the experiment on UO-31 renal; 67.7% in the experiment with TK-10 renal; 24.3% with ACHN renal. In addition, the growth was 24.4% with CAKI-1 renal; 4.85% (active) in the experiment with CCRF-CEM leukemia; 13.4% in the experiment on MOLT-4 leukemia; 17.1% in the experiment with SR leukemia; -14.4% (active) in the experiment on RPMI-8226 leukemia; 27.4% in the experiment with OVCAR-8 ovarian. Moreover, the growth is 27.9% in the experiment on OVCAR-5 ovarian; 32% in the experiment with OVCAR-4 ovarian; 20.3% in the experiment with IGROV1 ovarian; 6.17% (active) with OVCAR-3 ovarian; 18% with HS 578T breast; 7.2% (active) in the experiment on NCI/ADR-RES ovarian.

In the case of `O=C1C=CC(=Nc2cc(Br)c(O)c(Br)c2)C=C1`, the growth was 65.2% in the experiment on SK-MEL-2 melanoma; 90.7% in the experiment with EKVX NSCLC; 78.7% with SN12C renal; 56.3% in the experiment with UO-31 renal; 93.8% in the experiment with TK-10 renal; 68.4% in the experiment with ACHN renal. Besides, the growth with CAKI-1 renal is 82.8%; in the experiment with A498 renal, 97.2%; in the experiment on MOLT-4 leukemia, -28.9% (active); in the experiment on RPMI-8226 leukemia it was -18.9% (active); in the experiment with OVCAR-8 ovarian it was 66.7%; in the experiment on OVCAR-5 ovarian it was 94.7%. In addition, the growth was 50.1% in the experiment on OVCAR-4 ovarian; 117% in the experiment on SK-OV-3 ovarian; 72.1% with IGROV1 ovarian; 32% in the experiment on OVCAR-3 ovarian; 83.8% with HS 578T breast; 63.9% in the experiment on NCI/ADR-RES ovarian.

As to `Cc1cn(C2CCCCC2)c(=O)[nH]c1=O`, the growth with SK-MEL-2 melanoma is 127%; in the experiment on EKVX NSCLC, 121%; in the experiment with SN12C renal it was 108%; in the experiment on UO-31 renal, 99.8%; in the experiment with TK-10 renal, 99.8%; in the experiment with ACHN renal it was 103%. The growth was 119% in the experiment with CAKI-1 renal; 117% with CCRF-CEM leukemia; 96.6% with MOLT-4 leukemia; 111% with SR leukemia; 114% in the experiment on RPMI-8226 leukemia; 106% in the experiment on OVCAR-8 ovarian. Moreover, the growth with OVCAR-5 ovarian was 94.9%; in the experiment on OVCAR-4 ovarian, 90.8%; with SK-OV-3 ovarian, 112%; in the experiment with IGROV1 ovarian, 126%; with OVCAR-3 ovarian it was 110%; in the experiment on HS 578T breast, 121%. Besides, the growth with NCI/ADR-RES ovarian was 109%.

Take `COc1cccc(-c2nc3sccn3c2-c2ccnc(NCCNS(=O)(=O)c3c(Cl)cccc3Cl)c2)c1`: the growth is 74.6% with SK-MEL-2 melanoma; 55.6% in the experiment on EKVX NSCLC; 60.5% in the experiment with SN12C renal; 24.1% with UO-31 renal; 68.5% in the experiment with TK-10 renal; 44% in the experiment on ACHN renal. Also, the growth in the experiment with CAKI-1 renal was 36.3%; in the experiment on A498 renal, 48.6%; in the experiment on MOLT-4 leukemia it was 33.7%; with RPMI-8226 leukemia it was 15.1%; with OVCAR-8 ovarian, 39%; in the experiment with OVCAR-5 ovarian, 90.9%. For the same compound, the growth is 89.5% in the experiment with SK-OV-3 ovarian; 57.2% in the experiment on IGROV1 ovarian; 70.8% in the experiment with OVCAR-3 ovarian; 87.8% in the experiment with HS 578T breast; 36.6% in the experiment with NCI/ADR-RES ovarian.

As for `COc1cc(C2CC(=O)Nc3n[nH]c(-c4ccccc4)c32)cc(OC)c1OC` (stereo unspecified), the growth in the experiment on SK-MEL-2 melanoma was 59.8%; in the experiment on EKVX NSCLC, 78.2%; in the experiment with SN12C renal it was 84.2%; with UO-31 renal, 87.1%; with TK-10 renal it was 97.7%; with ACHN renal, 104%. Further, the growth with CAKI-1 renal is 92%; in the experiment on CCRF-CEM leukemia it was 70.2%; in the experiment with MOLT-4 leukemia it was 54%; in the experiment on SR leukemia, 31.8%; in the experiment with RPMI-8226 leukemia, 90.6%; in the experiment with OVCAR-8 ovarian, 80.1%. In addition, the growth is 91.3% in the experiment with OVCAR-5 ovarian; 88.4% with OVCAR-4 ovarian; 85.5% in the experiment with SK-OV-3 ovarian; 71.4% with IGROV1 ovarian; 36% with OVCAR-3 ovarian; 74.8% with HS 578T breast. Besides, the growth with NCI/ADR-RES ovarian is 104%.

Turning to `Cc1ccc2c(n1)C(=O)C(Oc1ccc(F)cc1)=CC2=O`, the growth was 110% in the experiment with SK-MEL-2 melanoma; 103% in the experiment on EKVX NSCLC; 100% in the experiment on SN12C renal; 93.9% in the experiment on UO-31 renal; 101% in the experiment on TK-10 renal; 9.92% (active) in the experiment with ACHN renal. In addition, the growth was 99.1% with CAKI-1 renal; 40.2% with CCRF-CEM leukemia; 66.2% in the experiment with MOLT-4 leukemia; 64.6% with SR leukemia; 43.4% in the experiment with RPMI-8226 leukemia; 87% with OVCAR-8 ovarian. In addition, the growth in the experiment with OVCAR-5 ovarian was 111%; with OVCAR-4 ovarian, 96.6%; in the experiment with IGROV1 ovarian, 109%; in the experiment with OVCAR-3 ovarian it was 73.2%; in the experiment on HS 578T breast, 105%; with NCI/ADR-RES ovarian, 97.1%.

For `O=[N+]([O-])c1ccc2[nH]cc(-c3c4ccsc4cc4[nH]c5ccc([N+](=O)[O-])cc5c34)c2c1`, the growth in the experiment with SK-MEL-2 melanoma was 2.1% (active); with EKVX NSCLC, 29%; with SN12C renal it was 21.7%; in the experiment with UO-31 renal it was 22.9%; in the experiment on TK-10 renal, 30.9%; with ACHN renal, 24.5%. In addition, the growth was 26.2% in the experiment with CAKI-1 renal; 7.42% (active) in the experiment with CCRF-CEM leukemia; 5.22% (active) in the experiment on MOLT-4 leukemia; 10.2% with SR leukemia; 9.85% (active) in the experiment with RPMI-8226 leukemia; 7.43% (active) with OVCAR-8 ovarian. The growth with OVCAR-5 ovarian was 10.9%; with OVCAR-4 ovarian, 35.1%; with SK-OV-3 ovarian, 15.1%; in the experiment on IGROV1 ovarian, 21.9%; in the experiment on OVCAR-3 ovarian it was -21.3% (active); with HS 578T breast it was 26.6%. For the same compound, in the experiment with NCI/ADR-RES ovarian, the growth is -14.1% (active).

Consider `CCCN1CCN(c2ccc3nc(-c4ccc5nc(-c6ccc(OCC)c(OCC)c6)[nH]c5c4)[nH]c3c2)CC1`, for which the growth in the experiment on SK-MEL-2 melanoma was -73.9% (active); in the experiment on EKVX NSCLC, -3.15% (active); in the experiment with SN12C renal it was -37.5% (active); with UO-31 renal it was 47.2%; in the experiment on TK-10 renal, -0.902% (active); in the experiment on ACHN renal it was -28.9% (active). Moreover, the growth in the experiment with CAKI-1 renal is -18.9% (active); in the experiment on CCRF-CEM leukemia, 5.88% (active); with MOLT-4 leukemia it was 3.28% (active); with SR leukemia it was 20.9%; in the experiment with RPMI-8226 leukemia it was -18.9% (active); in the experiment on OVCAR-8 ovarian it was -11% (active). The growth in the experiment with OVCAR-5 ovarian is -15.2% (active); with OVCAR-4 ovarian, -59.9% (active); with IGROV1 ovarian, -13.2% (active); in the experiment with OVCAR-3 ovarian, -63.7% (active); in the experiment on HS 578T breast, -37.2% (active); in the experiment on NCI/ADR-RES ovarian it was 79.4%.
